# Assay results published in the supplement of paper PMC8728848.
# This excerpt belongs to a sample that is enriched for the strongest signals.
# B1: CaSRK1 (Capsicum annuum) (protein)
# chain: MALCKIFPFAFILLSCSCYLISGQRFDYPTANLSTTWINSVSAPHSIDYTDGSRIRAILLRGTFGPRYACGFYCNGNCESYLFAIFIVQTNSASQITSPAIGFPQVVWSANRNNPVKINSTLQLTAEGDLVLRDADGTLAWSTNTAGKSVAGLSLTDEGNLALFDSKNATVWQSFDHPTDALVPGQKLVPGMKLTASVSRTNWTAGGLFALSAIDNGLVAFVESNPPQKYFEASVGGSNTSGGSNYVKYLNGSLTLFTHSADTTELILISITPASSAQYMKLESNGHLKVYEWTSRGWREVDDLLTGFRGECNYPTVCGRYGICTMGQCSCPTSSSSRTYFRPIDVRRPSLGCSEVTKLTCQNTKKHSPLEVEDVDYFAFKAGISDTDLNTCKRACLEKCSCKAAFFRSGLNSSRTRGDCYLPTEIFSIMNNEKDRTRYDSVAFIKVQV
# B2: SCA (Schizophyllum commune) (protein)
# chain: MGIDQGVYLITNAGSGTAATLKDGYVKGWERIKGKEQLNQLWFVKSVKTSASDPGYAAFNLATNKVLDLEKGLADRGTPILGWDYHEGDNQHWVIKKQADGKYYKIQSVKTQTFVDLNNGGKDNGTKIQGWVGSWDETNSHQRWVFNQFSATGSRIKSILDTHPKIHGKVIVEWPDRIYFTPDQYIFEAIWAKTGLADIKPRDPLFQSEAYEKVFKGWVVSRAQEIIKVDGFDILVGSLSLVEKSTQKIKVLDVSVRTSDDKSPDLSQIVFFDPESGRTLVDIPEGYEVNSVII
# Experiments:
# Assay in all cases: glycan array binding signal (z-score within array); higher = stronger binding
# Settings in all cases: glycan notation: IUPAC condensed, linker removed
# [1] = biological target: Man(a1-3)[Man(a1-6)]Man(a1-6)[Man(a1-2)Man(a1-3)]Man(b1-4)GlcNAc(b1-4)GlcNAc
# Summary of the method: (§1)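 Arrays were curated from the Consortium for Functional Glycomics database, 3228 in total, and kept only where the protein sequence was available. Binding is expressed as a within-array Z-score. This score was averaged across arrays of the same protein sequence at different concentrations or buffers and across linkers, and negative values can be read as non-binding.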
# [2] = biological target: Man(a1-3)[Man(a1-6)]Man(a1-6)[Man(a1-3)]Man
# Summary of the method: as §1
# Man(a1-6)Man = biological target: Man(a1-6)Man
# Summary of the method: as §1
# [3] = biological target: Neu5Ac(a2-3)Gal(b1-3)GlcNAc(b1-2)Man(a1-3)[GlcNAc(b1-4)][Neu5Ac(a2-3)Gal(b1-3)GlcNAc(b1-2)Man(a1-6)]Man(b1-4)GlcNAc(b1-4)GlcNAc
# Summary of the method: as §1
# [4] = biological target: Neu5Ac(a2-3)Gal(b1-3)GlcNAc(b1-4)Gal(b1-4)Glc
# Summary of the method: as §1
# Neu5Ac(a2-3)Gal(b1-4)Glc = biological target: Neu5Ac(a2-3)Gal(b1-4)Glc
# Summary of the method: as §1
# [5] = biological target: Neu5Ac(a2-3)Gal(b1-4)GlcNAc(b1-2)Man
# Summary of the method: as §1
# [6] = biological target: Neu5Ac(a2-3)Gal(b1-4)GlcNAc(b1-2)[Neu5Ac(a2-3)Gal(b1-4)GlcNAc(b1-4)]Man(a1-3)[GlcNAc(b1-4)][Neu5Ac(a2-3)Gal(b1-4)GlcNAc(b1-4)Man(a1-6)]Man(b1-4)GlcNAc(b1-4)GlcNAc
# Summary of the method: as §1
# [7] = biological target: Neu5Ac(a2-3)Gal(b1-4)GlcNAc(b1-3)Gal(b1-4)GlcNAc(b1-2)Man(a1-3)[Neu5Ac(a2-3)Gal(b1-4)GlcNAc(b1-3)Gal(b1-4)GlcNAc(b1-2)Man(a1-6)]Man(b1-4)GlcNAc(b1-4)GlcNAc
# Summary of the method: as §1
# [8] = biological target: Neu5Ac(a2-3)[GalNAc(b1-4)]Gal(b1-4)GlcNAc
# Summary of the method: as §1
# [9] = biological target: Neu5Ac(a2-6)Gal(b1-4)GlcNAc(b1-2)Man(a1-3)[Gal(b1-4)GlcNAc(b1-2)Man(a1-6)]Man(b1-4)GlcNAc(b1-4)GlcNAc
# Summary of the method: as §1
# [10] = biological target: Neu5Ac(a2-6)Gal(b1-4)GlcNAc(b1-2)Man(a1-6)[Man(a1-3)]Man(b1-4)GlcNAc(b1-4)GlcNAc
# Summary of the method: as §1
# [11] = biological target: Neu5Ac(a2-6)Gal(b1-4)GlcNAc(b1-2)[Neu5Ac(a2-6)Gal(b1-4)GlcNAc(b1-4)]Man(a1-3)[GlcNAc(b1-4)][Neu5Ac(a2-6)Gal(b1-4)GlcNAc(b1-4)Man(a1-6)]Man(b1-4)GlcNAc(b1-4)GlcNAc
# Summary of the method: as §1
# [12] = biological target: Neu5Ac(a2-6)Gal(b1-4)GlcNAc(b1-3)Gal(b1-4)GlcNAc
# Summary of the method: as §1
# [13] = biological target: Neu5Ac(a2-6)Gal(b1-4)GlcNAc(b1-3)Gal(b1-4)GlcNAc(b1-3)Gal(b1-4)GlcNAc(b1-2)Man(a1-3)[Neu5Ac(a2-6)Gal(b1-4)GlcNAc(b1-3)Gal(b1-4)GlcNAc(b1-3)Gal(b1-4)GlcNAc(b1-2)Man(a1-6)]GalNAc
# Summary of the method: as §1
# [14] = biological target: Neu5Ac(a2-8)Neu5Ac(a2-3)[GalNAc(b1-4)]Gal(b1-4)Glc
# Summary of the method: as §1
# [15] = biological target: Neu5Ac(a2-8)Neu5Ac(a2-8)Neu5Ac(a2-8)Neu5Ac(a2-3)[GalNAc(b1-4)]Gal(b1-4)Glc
# Summary of the method: as §1
# [16] = biological target: Neu5Gc(a2-3)Gal(b1-3)[Fuc(a1-4)]GlcNAc
# Summary of the method: as §1
# Neu5Gc(a2-3)Gal(b1-4)Glc = biological target: Neu5Gc(a2-3)Gal(b1-4)Glc
# Summary of the method: as §1
# [17] = biological target: Neu5Gc(a2-3)Gal(b1-4)GlcNAc
# Summary of the method: as §1
# [18] = biological target: Fuc(a1-2)Gal(b1-3)[Fuc(a1-4)]GlcNAc
# Summary of the method: as §1
# Fuc(a1-2)Gal(b1-4)Glc = biological target: Fuc(a1-2)Gal(b1-4)Glc
# Summary of the method: as §1
# [19] = biological target: Fuc(a1-2)Gal6S(b1-4)GlcNAc
# Summary of the method: as §1
# [20] = biological target: Fuc(a1-2)[Gal(a1-3)]Gal(b1-4)GlcNAc
# Summary of the method: as §1
# [21] = biological target: Fuc(a1-2)[Gal(a1-3)]Gal(b1-4)GlcNAc(b1-2)Man(a1-3)[Fuc(a1-2)[Gal(a1-3)]Gal(b1-4)GlcNAc(b1-2)Man(a1-6)]Man(b1-4)GlcNAc(b1-4)GlcNAc
# Summary of the method: as §1
# [22] = biological target: Fuc(a1-2)[Gal(a1-3)]Gal(b1-4)GlcNAc(b1-3)GalNAc
# Summary of the method: as §1
# [23] = biological target: Fuc(a1-2)[Gal(a1-3)]Gal(b1-4)[Fuc(a1-3)]Glc
# Summary of the method: as §1
# [24] = biological target: Fuc(a1-2)[GalNAc(a1-4)]Gal(b1-4)GlcNAc
# Summary of the method: as §1
# [25] = biological target: Fuc(a1-3)[Gal(b1-4)]Glc6S
# Summary of the method: as §1
# [26] = biological target: Gal(a1-3)Fuc(a1-2)Gal(b1-4)GlcNAc(b1-3)[Gal(a1-3)Fuc(a1-2)Gal(b1-4)GlcNAc(b1-6)]GalNAc
# Summary of the method: as §1
# Gal(a1-3)Gal(b1-4)GlcNAc = biological target: Gal(a1-3)Gal(b1-4)GlcNAc
# Summary of the method: as §1
# [27] = biological target: Gal(a1-4)Gal(b1-3)GlcNAc(b1-2)Man(a1-3)[Gal(a1-4)Gal(b1-3)GlcNAc(b1-2)Man(a1-6)]Man(b1-4)GlcNAc(b1-4)GlcNAc
# Summary of the method: as §1
# Gal(a1-4)GlcNAc = biological target: Gal(a1-4)GlcNAc
# Summary of the method: as §1
# [28] = biological target: Gal(b1-3)Gal(b1-4)GlcNAc(b1-2)Man(a1-3)[Gal(b1-3)Gal(b1-4)GlcNAc(b1-2)Man(a1-6)]Man(b1-4)GlcNAc(b1-4)GlcNAc
# Summary of the method: as §1
# Gal(b1-3)GlcNAc = biological target: Gal(b1-3)GlcNAc
# Summary of the method: as §1
# [29] = biological target: Gal(b1-3)GlcNAc(b1-2)Man(a1-3)[Gal(b1-3)GlcNAc(b1-2)Man(a1-6)]Man(b1-4)GlcNAc(b1-4)[Fuc(a1-6)]GlcNAc
# Summary of the method: as §1
# [30] = biological target: Gal(b1-3)GlcNAc(b1-3)Gal(b1-4)GlcNAc
# Summary of the method: as §1
# [31] = biological target: Gal(b1-3)[Fuc(a1-4)]GlcNAc(b1-2)Man(a1-3)[Gal(b1-3)[Fuc(a1-4)]GlcNAc(b1-2)Man(a1-6)]Man(b1-4)GlcNAc(b1-4)[Fuc(a1-6)]GlcNAc
# Summary of the method: as §1
# [32] = biological target: Gal(b1-4)GlcNAc(b1-3)Gal(b1-4)Glc
# Summary of the method: as §1
# [33] = biological target: Gal(b1-4)GlcNAc(b1-3)GalNAc
# Summary of the method: as §1
# [34] = biological target: GalNAc(a1-3)Fuc(a1-2)Gal(b1-4)GlcNAc(b1-3)[GalNAc(a1-3)Fuc(a1-2)Gal(b1-4)GlcNAc(b1-6)]GalNAc
# Summary of the method: as §1
# GalNAc(b1-4)Gal(b1-4)Glc = biological target: GalNAc(b1-4)Gal(b1-4)Glc
# Summary of the method: as §1
# GlcA(b1-3)Gal = biological target: GlcA(b1-3)Gal
# Summary of the method: as §1
# GlcNAc(b1-3)Gal(b1-4)Glc = biological target: GlcNAc(b1-3)Gal(b1-4)Glc
# Summary of the method: as §1
# Kdn(a2-3)Gal(b1-4)Glc = biological target: Kdn(a2-3)Gal(b1-4)Glc
# Summary of the method: as §1
# Kdn(a2-6)Gal(b1-4)GlcNAc = biological target: Kdn(a2-6)Gal(b1-4)GlcNAc
# Summary of the method: as §1
# [35] = biological target: Neu5Ac(a2-3)Gal(b1-4)GlcNAc(b1-3)Gal(b1-4)[Fuc(a1-3)]GlcNAc
# Summary of the method: as §1
# [36] = biological target: Neu5Ac(a2-3)[GalNAc(b1-4)]Gal(b1-4)GlcNAc(b1-3)GalNAc
# Summary of the method: as §1
# Neu5Ac(a2-6)GalNAc = biological target: Neu5Ac(a2-6)GalNAc
# Summary of the method: as §1
# [37] = biological target: Neu5Ac9Ac(a2-3)Gal(b1-4)GlcNAc
# Summary of the method: as §1
# [38] = biological target: Neu5Gc(a2-6)Gal(b1-4)GlcNAc
# Summary of the method: as §1
binder,measurement,setting,value
B1,glycan array binding signal (z-score),[1],-0.258
same,glycan array binding signal (z-score),[2],-0.303
same,glycan array binding signal (z-score),Man(a1-6)Man,1.5
same,glycan array binding signal (z-score),[3],-0.549
same,glycan array binding signal (z-score),[4],0.467
same,glycan array binding signal (z-score),Neu5Ac(a2-3)Gal(b1-4)Glc,-0.089
same,glycan array binding signal (z-score),[5],7.73
same,glycan array binding signal (z-score),[6],0.06
same,glycan array binding signal (z-score),[7],1.33
same,glycan array binding signal (z-score),[8],-0.414
same,glycan array binding signal (z-score),[9],-0.423
same,glycan array binding signal (z-score),[10],-0.589
same,glycan array binding signal (z-score),[11],-0.513
same,glycan array binding signal (z-score),[12],-0.402
same,glycan array binding signal (z-score),[13],2.58
same,glycan array binding signal (z-score),[14],-0.56
same,glycan array binding signal (z-score),[15],-0.413
same,glycan array binding signal (z-score),[16],-0.319
same,glycan array binding signal (z-score),Neu5Gc(a2-3)Gal(b1-4)Glc,3.18
same,glycan array binding signal (z-score),[17],-0.416
B2,glycan array binding signal (z-score),[18],-0.163
same,glycan array binding signal (z-score),Fuc(a1-2)Gal(b1-4)Glc,-0.153
same,glycan array binding signal (z-score),[19],-0.161
same,glycan array binding signal (z-score),[20],5.61
same,glycan array binding signal (z-score),[21],7.08
same,glycan array binding signal (z-score),[22],2.52
same,glycan array binding signal (z-score),[23],-0.163
same,glycan array binding signal (z-score),[24],0.703
same,glycan array binding signal (z-score),[25],-0.16
same,glycan array binding signal (z-score),[26],6.72
same,glycan array binding signal (z-score),Gal(a1-3)Gal(b1-4)GlcNAc,8.25
same,glycan array binding signal (z-score),[27],3.68
same,glycan array binding signal (z-score),Gal(a1-4)GlcNAc,-0.135
same,glycan array binding signal (z-score),[28],11.4
same,glycan array binding signal (z-score),Gal(b1-3)GlcNAc,-0.162
same,glycan array binding signal (z-score),[29],-0.159
same,glycan array binding signal (z-score),[30],-0.158
same,glycan array binding signal (z-score),[31],-0.054
same,glycan array binding signal (z-score),[32],-0.16
same,glycan array binding signal (z-score),[33],-0.159
same,glycan array binding signal (z-score),[34],0.835
same,glycan array binding signal (z-score),GalNAc(b1-4)Gal(b1-4)Glc,-0.162
same,glycan array binding signal (z-score),GlcA(b1-3)Gal,8.44
same,glycan array binding signal (z-score),GlcNAc(b1-3)Gal(b1-4)Glc,-0.158
same,glycan array binding signal (z-score),Kdn(a2-3)Gal(b1-4)Glc,-0.152
same,glycan array binding signal (z-score),Kdn(a2-6)Gal(b1-4)GlcNAc,-0.162
same,glycan array binding signal (z-score),[35],-0.164
same,glycan array binding signal (z-score),[36],-0.161
same,glycan array binding signal (z-score),Neu5Ac(a2-6)GalNAc,-0.162
same,glycan array binding signal (z-score),[37],-0.16
same,glycan array binding signal (z-score),[17],-0.161
same,glycan array binding signal (z-score),[38],-0.162
